Active and inactive are the calls of the source.
Legend:
[1] = biological target: Albumin (Bos taurus) (UniProt P02769); experiment: compounds binding labelled BSA control protein – biochemical, small-molecule microarray, Alexa647 label, 635/667 nm fluorescence, artefact control for SMM control protein annotation, profiling panel (AID 1118); details: BSA-A647 binding, fluorescence 635 nm, higher = more signal;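 further: score merges 667 nm emission intensity and signal-to-noise per printed compound spot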
[2] = probe aXIP binding to arrayed compounds – biochemical, NeuroSMM set, 635/667 nm fluorescence, primary screen (AID 1119); details: small-molecule microarray, higher = more signal, called active from +8 up or from −8 down;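 further: probe is the protein aXip251-270 applied at 1 µg/mL to compound-printed slides; binding of probe to printed compounds measured as 667 nm fluorescence plus signal to noise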
[3] = probe aNOTCH3 binding on compound microarray – biochemical, small-molecule microarray, 635/667 nm fluorescence, primary screen (AID 1120); details: higher = more signal;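 further: probe is a biotin-tagged antibody raised against NOTCH3 rather than NOTCH3 protein; score merges spot fluorescence near 667 nm with spot signal to noise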
[4] = probe aNOTCH2 binding on compound microarray – biochemical, small-molecule microarray, 635/667 nm fluorescence, primary screen (AID 1121); details: higher = more signal;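 further: score merges feature fluorescence read at 667 nm with its signal to noise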
[5] = biological target: Carbonic anhydrase 2 (Homo sapiens) (UniProt P00918); experiment: compounds binding carbonic anhydrase 2 – biochemical, small-molecule microarray, Alexa647-labelled CAII, profiling panel (AID 1122); details: CAII-A647 binding fluorescence, higher = more signal
[6] = COS7 lysate on small-molecule microarray, probe aHis, 635 nm (AID 1123); details: COS7 cell lysate, fluorescence, higher = more signal;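 further: z-score combines 667nm fluorescence intensity with signal-to-noise per printed compound spot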
[7] = probe aLAP1 signal on lysate-treated microarray – cell lysate, small-molecule microarray, COS7 lysate, primary screen (AID 1124); details: probe aLAP1, fluorescence, higher = more signal;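 further: lysate comes from COS7 cells expressing LAP1 and is applied at 0.3 µg/mL; score merges spot fluorescence near 667 nm with signal-to-noise over triplicate slides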
[8] = test system: Sam68 (KHDRBS1); experiment: compounds binding KHDRBS1 protein – biochemical, small-molecule microarray, 635 nm fluorescence, primary screen (AID 1125); details: higher = more signal;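 further: score merges 667 nm channel intensity with signal to noise over triplicate slides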
[9] = test system: Chordin-like protein 2 (CHRDL2); experiment: compounds binding chordin-like 2 – biochemical, small-molecule microarray, 635 nm fluorescence, primary screen (AID 1126); details: fluorescence 635 nm, higher = more signal;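 further: printed compound slides probed with Chrdl2 protein at 4 µg/mL for 1 h at 4 C; score merges 667 nm emission intensity with signal to noise over three replicate slides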
[10] = biological target: Concanavalin-A (Canavalia ensiformis) (UniProt P02866); experiment: compounds binding concanavalin A lectin – biochemical, small-molecule microarray, Alexa647 label, 635 nm, artefact control for SMM control protein annotation, primary screen (AID 1127); details: ConA-A647 binding fluorescence, higher = more signal;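 further: z combines 667 nm emission intensity with signal-to-noise across three replicate slides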
Concanavalin-A (Canavalia ensiformis), sequence (P02866 whole entry, looked up): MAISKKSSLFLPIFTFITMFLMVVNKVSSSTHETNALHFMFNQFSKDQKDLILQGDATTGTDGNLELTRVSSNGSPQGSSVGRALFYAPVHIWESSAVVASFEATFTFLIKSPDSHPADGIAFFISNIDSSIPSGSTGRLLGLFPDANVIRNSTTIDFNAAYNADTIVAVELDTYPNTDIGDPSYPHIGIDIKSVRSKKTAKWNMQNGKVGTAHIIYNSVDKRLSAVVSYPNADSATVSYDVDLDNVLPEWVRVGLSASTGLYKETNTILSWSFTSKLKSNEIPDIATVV

Albumin (Bos taurus), sequence (P02769 whole entry, looked up): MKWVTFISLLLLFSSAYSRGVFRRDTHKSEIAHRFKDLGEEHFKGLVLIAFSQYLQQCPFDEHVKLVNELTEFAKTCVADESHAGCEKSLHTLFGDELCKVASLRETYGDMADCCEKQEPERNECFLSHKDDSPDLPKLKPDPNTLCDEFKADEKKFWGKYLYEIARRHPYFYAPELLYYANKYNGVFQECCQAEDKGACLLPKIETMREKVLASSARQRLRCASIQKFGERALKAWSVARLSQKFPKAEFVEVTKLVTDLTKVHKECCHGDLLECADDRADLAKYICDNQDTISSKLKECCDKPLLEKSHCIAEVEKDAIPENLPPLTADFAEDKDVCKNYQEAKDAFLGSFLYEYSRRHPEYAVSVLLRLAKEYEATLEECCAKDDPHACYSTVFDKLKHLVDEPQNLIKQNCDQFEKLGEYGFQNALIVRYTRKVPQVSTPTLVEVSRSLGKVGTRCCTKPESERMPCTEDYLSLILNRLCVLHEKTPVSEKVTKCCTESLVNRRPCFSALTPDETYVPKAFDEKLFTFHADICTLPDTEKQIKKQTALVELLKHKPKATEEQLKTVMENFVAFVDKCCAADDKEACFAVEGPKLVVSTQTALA

Compound	composite z-score [1]	composite Z-score [2]	composite z-score [3]	composite z-score [4]	composite z-score [5]	composite z-score [6]	composite z-score [7]	composite z-score [8]	composite z-score [9]	composite z-score [10]
C[C@@H]1C=CCC(=O)OC[C@H]2O[C@@H](C=C[C@@H]2O)[C@H](C)C=CCC(=O)OC1	-0.861	4.07 (inactive)	0.0903	-0.0903	-0.5	-1.26	-0.307	-0.419	1.6	-1.65
CCN1C(=O)[C@H]2[C@H]3[C@H](O)[C@H](O)CC(=O)[C@H]3CC[C@H]2C1=O	0.234	-0.274 (inactive)	-0.0921	-0.0793	0.0164	-0.209	0.0555	0.47	0.689	0.541
O=C(C=Cc1ccc2c(c1)OCO2)c1ccc(F)cc1	-0.744	-0.188 (inactive)	0.278	-0.0811	-0.236	-0.542	0.134	-0.21	1.31	0.108
CON=CC[C@@H]1C=C[C@H](OC(C)=O)[C@@H](COC(C)=O)O1	-0.714	1.33 (inactive)	0.287	0.0007	0.397	0.043	0.18	-0.0499	0.679	-0.32
CCC=CCCC(OC(=O)c1ccc(Br)cc1)C1=CCCCC1=O (stereo not given)	0.231	-0.0549 (inactive)	0.0836	-0.102	0.696	0.678	0.0079	0.776	1.02	-0.297
CC(C)[C@@H](OCc1ccccc1)[C@H](C)C=NOC[C@@H](O)COCc1ccco1	-0.113	-0.0572 (inactive)	-0.819	-0.244	-0.512	0.0121	0.0218	-0.185	-1.48	-1.15
CCCNC(=O)OC[C@H]1O[C@H](c2ccccc2)C=C[C@@H]1Oc1ccc(OC)cc1	0.16	0.0414 (inactive)	-0.15	-0.14	0.066	0.232	0.0186	-0.573	0.062	-0.316
COC(=O)[C@H](C)NC(=O)CCC1CC(OC(=O)NCCc2ccc(F)cc2)CC2(CCCC(COC(=O)NCCC(C)C)O2)O1 (stereo not given in full)	0.828	0.443 (inactive)	-0.0262	0.128	0.325	0.834	-0.234	0.36	0.0905	0.0934
COC(=O)CC=C[C@@H](C)[C@@H](C=NOC[C@@H](O)[C@H]1O[C@@H]2OC(C)(C)O[C@@H]2[C@H]1O)NS(=O)(=O)c1ccc(C)cc1	-0.0786	-0.72 (inactive)	-0.215	-0.289	-0.0777	-0.152	-0.372	0.524	0.42	-0.137
O=C1[C@H]2[C@H]3[C@H](O)[C@H](O)CC(=NOC[C@@H](O)COCc4ccco4)[C@H]3CC[C@H]2C(=O)N1C[C@@H]1CCCO1	-0.483	0.382 (inactive)	-0.0976	-0.208	-0.237	-0.736	-0.353	0.293	1.38	-0.294
COC(=O)[C@@H]1CC[C@H](C)[C@@H](c2ccc(C)cc2)N1C(=O)c1ccc(C=NOC[C@@H](C)[C@H](OCc2ccccc2)C(C)C)cc1	0.56	3.28 (inactive)	0.0271	-0.185	0.239	1.29	0.247	1.29	0.43	0.736
O=C(NN=C1C[C@@H](O)[C@@H](O)[C@@H]2[C@@H]3C(=O)N(C4CCCCC4)C(=O)[C@@H]3CC[C@H]12)OCc1ccccc1	0.885	-0.229 (inactive)	0.273	0.179	0.0928	0.206	0.947	-0.337	0.209	-0.465
O=C1[C@H]2[C@H]3[C@H](O)[C@H](O)CC(=NOC[C@@H](O)COCc4ccco4)[C@@H]3CC[C@H]2C(=O)N1C[C@@H]1CCCO1	0.63	0.381 (inactive)	-0.0345	-0.0986	-0.267	0.155	0.174	0.902	1.53	-0.281
CC(C)=CCCC(C)=CCON=C1C[C@@H](O)[C@@H](O)[C@@H]2[C@@H]3C(=O)N(C(C)(C)C)C(=O)[C@@H]3CC[C@H]12	0.161	1.26 (inactive)	0.149	-0.0846	0.0334	0.043	0.373	0.293	0.346	0.198
